Only some compounds are listed: those with a hit (about 4% of all), similar ones and a draw of the others.
HIF-2a block: HIF-2a inhibition; inhibition, % at 18.8 µM; 786-0 RCC cells HIF-2a reporter, luciferase luminescence, overnight; 0.72% of 360,000 active;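 active = inhibition of the luminescence signal of 40% or more relative to plate controls, in a single-dose primary screen at 18.75 µM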
KKLEB cytotox: reduces viability of KKLEB cystic fibrosis airway cells | KKLEB CF airway cells viability, ATPlite luminescence, overnight; stronger effect = lower value; cells stimulated with P. aeruginosa culture filtrate | 0.36% of 360,000 active | activity change (cytotoxicity), % at 5 µM;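 active = corrected activity change at or below -50% at 5 µM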
CF NFkB inh: blocks PAF-induced NF-kB reporter in cystic fibrosis cells. KKLEB NF-kB-GFP reporter, GFP fluorescence overnight. inhibition, % at 5 µM. 0.86% of 360,000 active;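 active = at least 50% inhibition at 5 µM, scaled per plate between neutral and stimulator controls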;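 note: PAF is a Pseudomonas aeruginosa culture filtrate used as stimulus; plate controls were PAF-stimulated DMSO wells for no effect and unstimulated DMSO wells for full effect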
Peg3 promoter: Peg3 promoter activity inhibition; HeLa PEG-Prom luciferase reporter, luminescence, overnight; inhibition, % at 20 µM; 1.7% of 360,000 active; AID 588405;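 active = inhibition of at least 50% at 20 µM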
TWEAK-Fn14 inh: TWEAK-Fn14 signaling inhibition; TWEAK-stimulated Fn14 reporter cells, luciferase luminescence, 8 h; 2% of 360,000 active; AID 1159606; inhibition, % at 10 µM; in the data active = inhibition above about 50%
TROY signal inh: inhibitors of TROY-dependent NF-kB signaling. 0.98% of 360,000 active. inhibition, % at 10 µM. Q293 LMP1-TROYcd NF-kB luciferase reporter, 4 h;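 active = compounds whose plate-normalised and pattern-corrected inhibition of the luciferase reporter signal at the single screening dose is 50% or more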
Starred values were filed as active, the others as inactive.

Cc1ccc2c(c1)c1c3n2CCN(C(=O)CCl)C3CCC1 (configuration not stated) was read as HIF-2a block -25, KKLEB cytotox -26, CF NFkB inh 20, Peg3 promoter 56*, TWEAK-Fn14 inh 6 and TROY signal inh 18.
Screening CCOc1cccc(C(=O)Nc2cccc(C(C)=O)c2)c1 returned HIF-2a block -104, KKLEB cytotox 2, CF NFkB inh -2, Peg3 promoter -98, TWEAK-Fn14 inh -11 and TROY signal inh -29.
Screening CCN1/C(=C/c2ccc3cc(C)ccc3[n+]2CC)Sc2ccccc21 returned HIF-2a block 75*, KKLEB cytotox -3, CF NFkB inh -312, Peg3 promoter 104*, TWEAK-Fn14 inh 72* and TROY signal inh 65*.
CC(NC(=O)Nc1nnc(C(F)(F)F)s1)(C(F)(F)F)C(F)(F)F was read as HIF-2a block 1, KKLEB cytotox -1, CF NFkB inh 46, Peg3 promoter 23, TWEAK-Fn14 inh 30 and TROY signal inh 55*.
Screening CC(C)CNC(=O)c1ccccc1N(Cc1ccccc1)S(C)(=O)=O returned HIF-2a block 9, KKLEB cytotox 6, CF NFkB inh -8, Peg3 promoter 16, TWEAK-Fn14 inh -8 and TROY signal inh 6.
`Cc1cc(-c2ccc(C)c(S(=O)(=O)NCCc3ccc(S(N)(=O)=O)cc3)c2)on1` gave HIF-2a block -6, KKLEB cytotox 7, CF NFkB inh 3, Peg3 promoter 21, TWEAK-Fn14 inh -19 and TROY signal inh 25.
Screening O=C1CCN(CCc2ccccc2)CCN1CCSc1ccccc1 returned HIF-2a block -155, KKLEB cytotox 1, CF NFkB inh 7, Peg3 promoter -214, TWEAK-Fn14 inh -19 and TROY signal inh -58.
Screening O=C(Nc1ccc(Cl)c(Cl)c1)c1ccc(Cl)c(Cl)c1 returned HIF-2a block -272, KKLEB cytotox -3, CF NFkB inh -2, Peg3 promoter -127, TWEAK-Fn14 inh -59 and TROY signal inh -43.
For CC(C)C[C@@H]1CN(CCCC[C@H]2CNC(=O)C(=O)N2CCC2CCCCC2)C(=O)C(=O)N1Cc1ccccc1 the results were HIF-2a block 5, TWEAK-Fn14 inh 12 and TROY signal inh 10.
For COc1ccc(S(=O)(=O)Nc2ccccc2)cc1 the results were HIF-2a block 10, KKLEB cytotox -2, CF NFkB inh 3, Peg3 promoter 27, TWEAK-Fn14 inh 5 and TROY signal inh -2.
Screening COc1cccc(C(=O)OCC(=O)N2CCC(Cc3ccccc3)CC2)c1OC returned HIF-2a block 10, KKLEB cytotox -2, CF NFkB inh 5, Peg3 promoter 1, TWEAK-Fn14 inh -8 and TROY signal inh 3.
CC(=O)OCC(=O)C1(O)CCC2C3CCC4=CC(=O)C=CC4(C)C3C(=O)CC21C (configuration not stated) was read as HIF-2a block 4, KKLEB cytotox 4, CF NFkB inh 14, Peg3 promoter 1, TWEAK-Fn14 inh -16 and TROY signal inh -10.
Screening Cc1ccc(NC(=O)Cn2c(O)c(N=NC(=O)c3cc4ccccc4cc3O)c3ccccc32)cc1 returned HIF-2a block -46, KKLEB cytotox -35, CF NFkB inh 20, Peg3 promoter 97*, TWEAK-Fn14 inh -90 and TROY signal inh -34.
Screening CC(=O)Nc1ccc(S(=O)(=O)N(C)c2ccccc2)cc1 returned HIF-2a block 1, KKLEB cytotox -6, CF NFkB inh 4, Peg3 promoter 27, TWEAK-Fn14 inh -1 and TROY signal inh -3.
`Cc1nn(CC(=O)NCc2ccccc2)c(C)c1[N+](=O)[O-]` gave HIF-2a block 17, KKLEB cytotox 2, CF NFkB inh 2, Peg3 promoter -4, TWEAK-Fn14 inh 4 and TROY signal inh 2.
O=S(=O)(Nc1cc(Cl)cc(Cl)c1)N1CCOCC1 was read as HIF-2a block 24, KKLEB cytotox 12, CF NFkB inh -22, Peg3 promoter -1, TWEAK-Fn14 inh -7 and TROY signal inh 12.
`CCC(C)(C)C1CCc2c(sc(NC(=O)c3ccoc3C)c2C(N)=O)C1` (configuration not stated) gave HIF-2a block 31, KKLEB cytotox -1, CF NFkB inh -2, Peg3 promoter 6, TWEAK-Fn14 inh 17 and TROY signal inh 63*.
`Cc1nn(CCc2nn[nH]n2)c2nc(-c3ccc(C4CCCCC4)cc3)cc(C(F)(F)F)c12` gave HIF-2a block 12, KKLEB cytotox -57*, CF NFkB inh 76*, Peg3 promoter 24, TWEAK-Fn14 inh 26 and TROY signal inh 56*.
`Brc1ccc2nc(N3CCN(c4ccccc4)CC3)sc2c1` gave HIF-2a block -89, KKLEB cytotox 5, CF NFkB inh -2, Peg3 promoter -36, TWEAK-Fn14 inh -56 and TROY signal inh -28.
For COc1cc(NCCCCCCCN)c2ncccc2c1 the results were HIF-2a block 4, KKLEB cytotox -14, CF NFkB inh 11, Peg3 promoter 1, TWEAK-Fn14 inh 97* and TROY signal inh -7.
For NC(=O)C1CCN(S(=O)(=O)c2ccc3c(c2)OCCO3)CC1 the results were HIF-2a block 8, KKLEB cytotox 12, CF NFkB inh -10, Peg3 promoter 11, TWEAK-Fn14 inh -5 and TROY signal inh 9.
For Clc1ccc(OCc2nn3c(-c4ccco4)nnc3s2)c(Cl)c1 the results were HIF-2a block -37, KKLEB cytotox -4, CF NFkB inh 6, Peg3 promoter -1, TWEAK-Fn14 inh 47 and TROY signal inh 69*.
COc1cccc(CN2CCC2(C)C(=O)Nc2cccc(Oc3ccccc3)c2)c1F (configuration not stated) was read as HIF-2a block 3, KKLEB cytotox -3, CF NFkB inh -4, Peg3 promoter 52*, TWEAK-Fn14 inh 9 and TROY signal inh 4.
For FC(F)(F)c1nnc2c(Sc3ccccn3)nc3ccccc3n12 the results were HIF-2a block -45, KKLEB cytotox -10, CF NFkB inh 47, Peg3 promoter 24, TWEAK-Fn14 inh 20 and TROY signal inh -26.
`CCOC(=O)C1=C(c2ccccc2)NC(SCC(=O)Nc2ccccc2C)=C(C#N)C1c1ccco1` (configuration not stated) gave HIF-2a block 21, KKLEB cytotox 8, CF NFkB inh -12, Peg3 promoter 24, TWEAK-Fn14 inh 51* and TROY signal inh 8.
`COc1ccc(NC(=O)/C(C#N)=C\c2cc(C)n(-c3ccc4c(c3)OCO4)c2C)cc1` gave HIF-2a block -33, KKLEB cytotox -32, CF NFkB inh 35, Peg3 promoter 9, TWEAK-Fn14 inh 51* and TROY signal inh 21.

High-throughput results (PubChem BioAssay)
